Source: the supplement of paper PMC10849652
Of roughly 7,900 targets only a part is listed; those with a hit were picked by preference. About 0.6% of all pairs of compound and target were hits. Values without a mark were called inactive.

What was measured:
Assay in all cases: log2 fold change, soluble protein after heating vs DMSO (PISA); higher = thermal stabilisation; K562 cells, 10 uM, 30 min; active = over 0.2 and 3.5 SD of the protein, either way, in both replicates (recomputed)
[1] = compound: CN1CCN(CCOc2cc(OC3CCOCC3)c3c(Nc4c(Cl)ccc5c4OCO5)ncnc3c2)CC1 [saracatinib]
Method in brief: (§1)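 K562 cells at 2×10^6 cells/mL were exposed to 10 μM compound for 30 min, then aliquots were heated for 3 min across 48°C-58°C, pooled, and extracted in PBS containing 0.5% NP-40 at 4°C. The supernatant after 21,000xg for 90 min was taken as soluble protein and measured by TMTpro 16plex LC-MS/MS with channel sums equalised. Thermal stability is reported relative to control samples, with values from duplicates. Fold changes are given on a log2 scale.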

[2] = compound: CN1CCN(c2nc(C3=C(c4c[nH]c5ccccc45)C(=O)NC3=O)c3ccccc3n2)CC1 [sotrastaurin]
Method in brief: as §1

[3] = compound: CN1CC[C@H](c2c(O)cc(O)c3c(=O)cc(-c4ccccc4Cl)oc23)[C@H](O)C1 [alvocidib]
Method in brief: as §1

[4] = compound: CN1CCc2c(c3ccccc3n2Cc2ccc(C(=O)NO)cc2)C1 [Tubastatin A]
Method in brief: as §1

[5] = compound: CNC(=O)C1=CC=CC=C1NC2=NC(=NC=C2Cl)NC3=C(C=C(C=C3)N4CCOCC4)OC
Method in brief: as §1

[6] = compound: CNC(=O)c1ccc(Nc2ncc(C(F)(F)F)c(NCc3nccnc3N(C)S(C)(=O)=O)n2)cc1 [defactinib]
Method in brief: as §1

[7] = compound: CNCc1ccc(-c2[nH]c3cc(F)cc4c3c2CCNC4=O)cc1 [rucaparib]
Method in brief: as §1

[8] = compound: CNc1nc(-c2ccc3c(N)n[nH]c3c2)cc(N2C[C@@H](C(=O)NC3CCCCC3)CC[C@H]2C)n1
Method in brief: as §1

[9] = compound: COC(=O)N[C@@H](C)CNc1nccc(-c2cn(C(C)C)nc2-c2cc(Cl)cc(NS(C)(=O)=O)c2F)n1 [encorafenib]
Method in brief: as §1

[10] = compound: COC(=O)[C@H](CCSC)NC(=O)C1=C(C=C(C=C1)NC[C@H](CS)N)C2=CC=CC=C2
Method in brief: as §1

[11] = compound: COC1=CC=C(C=C1)CN2C=CC3=C2C=C(C=C3)C(=O)NO
Method in brief: as §1

[12] = compound: CON(C)C(=O)N1N=C(c2cc(F)ccc2F)S[C@@]1(CCCN)c1ccccc1 [filanesib]
Method in brief: as §1

[13] = compound: CO[C@H]1C[C@@H]2CC[C@@H](C)[C@@](O)(O2)C(=O)C(=O)N2CCCC[C@H]2C(=O)O[C@H]([C@H](C)C[C@@H]2CC[C@H](n3cnnn3)[C@H](OC)C2)CC(=O)[C@H](C)/C=C(\C)[C@@H](O)[C@@H](OC)C(=O)[C@H](C)C[C@H](C)/C=C/C=C/C=C/1C [zotarolimus]
Method in brief: as §1

[14] = compound: COc1cc(C(=O)O)ccc1NC(=O)[C@@H]1N[C@@H](CC(C)(C)C)[C@](C#N)(c2ccc(Cl)cc2F)[C@H]1c1cccc(Cl)c1F [idasanutlin]
Method in brief: as §1

[15] = compound: COc1cc(Nc2ncc3c(n2)-c2ccc(Cl)cc2C(c2c(F)cccc2OC)=NC3)ccc1C(=O)O [alisertib]
Method in brief: as §1

[16] = compound: COc1cc2nc(-c3cc(F)ccc3O)nc(N[C@@H]3CNC[C@H]3C(C)(C)O)c2cc1OC
Method in brief: as §1

[17] = compound: COc1cc2ncnc(Nc3ccc(F)c(Cl)c3)c2cc1OCCCN1CCOCC1 [gefitinib]
Method in brief: as §1

[18] = compound: COc1cccc2cc(-c3nc([C@H]4CC[C@H](C(=O)O)CC4)n4ncnc(N)c34)[nH]c12
Method in brief: as §1

[19] = compound: CS(=O)(=O)CCNCc1ccc(-c2ccc3ncnc(Nc4ccc(OCc5cccc(F)c5)c(Cl)c4)c3c2)o1 [lapatinib]
Method in brief: as §1

[20] = compound: CS(=O)(=O)N1CCN(Cc2cc3nc(-c4cccc5[nH]ncc45)nc(N4CCOCC4)c3s2)CC1 [pictilisib]
Method in brief: as §1

Sequence of UniProt Q9UBL3 (Q9UBL3 whole entry, looked up): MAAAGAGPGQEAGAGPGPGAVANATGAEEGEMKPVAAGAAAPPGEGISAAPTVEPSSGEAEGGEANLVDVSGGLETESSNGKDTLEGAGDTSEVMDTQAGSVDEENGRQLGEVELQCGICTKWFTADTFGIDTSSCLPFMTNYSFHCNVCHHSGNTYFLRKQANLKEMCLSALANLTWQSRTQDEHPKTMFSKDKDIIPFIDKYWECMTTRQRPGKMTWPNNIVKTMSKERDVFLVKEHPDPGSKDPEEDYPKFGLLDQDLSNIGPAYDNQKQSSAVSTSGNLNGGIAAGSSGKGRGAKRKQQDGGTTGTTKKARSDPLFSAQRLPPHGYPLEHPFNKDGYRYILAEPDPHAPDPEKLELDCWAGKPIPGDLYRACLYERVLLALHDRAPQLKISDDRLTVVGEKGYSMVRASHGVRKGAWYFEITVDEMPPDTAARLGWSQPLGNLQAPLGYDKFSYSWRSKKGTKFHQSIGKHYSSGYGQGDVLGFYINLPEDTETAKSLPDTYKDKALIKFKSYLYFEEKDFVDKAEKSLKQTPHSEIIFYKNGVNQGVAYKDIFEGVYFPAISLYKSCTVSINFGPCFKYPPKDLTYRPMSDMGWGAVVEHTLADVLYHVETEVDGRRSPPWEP
Sequence of UniProt Q9H0E9 (Q9H0E9 whole entry, looked up): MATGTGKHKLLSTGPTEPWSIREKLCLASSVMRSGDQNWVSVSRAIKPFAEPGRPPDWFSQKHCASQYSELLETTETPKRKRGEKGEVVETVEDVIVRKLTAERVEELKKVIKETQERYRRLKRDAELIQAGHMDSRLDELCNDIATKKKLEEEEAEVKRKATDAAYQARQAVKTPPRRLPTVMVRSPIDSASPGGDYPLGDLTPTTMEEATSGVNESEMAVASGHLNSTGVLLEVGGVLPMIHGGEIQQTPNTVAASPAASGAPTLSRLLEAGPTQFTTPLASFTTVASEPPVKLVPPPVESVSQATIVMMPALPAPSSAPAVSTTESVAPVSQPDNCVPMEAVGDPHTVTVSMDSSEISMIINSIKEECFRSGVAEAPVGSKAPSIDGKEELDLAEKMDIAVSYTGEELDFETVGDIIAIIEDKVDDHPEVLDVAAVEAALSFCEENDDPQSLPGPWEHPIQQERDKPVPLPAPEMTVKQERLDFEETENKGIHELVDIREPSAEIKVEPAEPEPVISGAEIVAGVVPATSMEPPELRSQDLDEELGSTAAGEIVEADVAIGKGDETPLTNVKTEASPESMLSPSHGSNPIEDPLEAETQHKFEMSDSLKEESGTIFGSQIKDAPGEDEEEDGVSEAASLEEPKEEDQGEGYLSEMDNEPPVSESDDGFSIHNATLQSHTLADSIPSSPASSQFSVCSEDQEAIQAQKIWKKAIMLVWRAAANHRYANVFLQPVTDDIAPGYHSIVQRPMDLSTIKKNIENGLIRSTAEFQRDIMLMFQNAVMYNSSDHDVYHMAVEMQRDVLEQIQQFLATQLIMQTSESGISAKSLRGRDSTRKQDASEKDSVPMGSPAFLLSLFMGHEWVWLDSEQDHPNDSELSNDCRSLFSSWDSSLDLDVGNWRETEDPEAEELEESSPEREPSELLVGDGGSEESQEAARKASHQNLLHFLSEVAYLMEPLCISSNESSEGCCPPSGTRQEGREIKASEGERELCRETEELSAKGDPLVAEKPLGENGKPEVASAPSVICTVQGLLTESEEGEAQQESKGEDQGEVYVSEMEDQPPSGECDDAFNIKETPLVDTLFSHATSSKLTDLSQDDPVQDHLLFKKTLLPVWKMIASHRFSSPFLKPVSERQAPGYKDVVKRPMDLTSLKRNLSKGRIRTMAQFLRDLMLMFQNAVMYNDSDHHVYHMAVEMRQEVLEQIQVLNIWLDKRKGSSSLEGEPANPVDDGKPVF
Sequence of UniProt Q9NQ11 (Q9NQ11 whole entry, looked up): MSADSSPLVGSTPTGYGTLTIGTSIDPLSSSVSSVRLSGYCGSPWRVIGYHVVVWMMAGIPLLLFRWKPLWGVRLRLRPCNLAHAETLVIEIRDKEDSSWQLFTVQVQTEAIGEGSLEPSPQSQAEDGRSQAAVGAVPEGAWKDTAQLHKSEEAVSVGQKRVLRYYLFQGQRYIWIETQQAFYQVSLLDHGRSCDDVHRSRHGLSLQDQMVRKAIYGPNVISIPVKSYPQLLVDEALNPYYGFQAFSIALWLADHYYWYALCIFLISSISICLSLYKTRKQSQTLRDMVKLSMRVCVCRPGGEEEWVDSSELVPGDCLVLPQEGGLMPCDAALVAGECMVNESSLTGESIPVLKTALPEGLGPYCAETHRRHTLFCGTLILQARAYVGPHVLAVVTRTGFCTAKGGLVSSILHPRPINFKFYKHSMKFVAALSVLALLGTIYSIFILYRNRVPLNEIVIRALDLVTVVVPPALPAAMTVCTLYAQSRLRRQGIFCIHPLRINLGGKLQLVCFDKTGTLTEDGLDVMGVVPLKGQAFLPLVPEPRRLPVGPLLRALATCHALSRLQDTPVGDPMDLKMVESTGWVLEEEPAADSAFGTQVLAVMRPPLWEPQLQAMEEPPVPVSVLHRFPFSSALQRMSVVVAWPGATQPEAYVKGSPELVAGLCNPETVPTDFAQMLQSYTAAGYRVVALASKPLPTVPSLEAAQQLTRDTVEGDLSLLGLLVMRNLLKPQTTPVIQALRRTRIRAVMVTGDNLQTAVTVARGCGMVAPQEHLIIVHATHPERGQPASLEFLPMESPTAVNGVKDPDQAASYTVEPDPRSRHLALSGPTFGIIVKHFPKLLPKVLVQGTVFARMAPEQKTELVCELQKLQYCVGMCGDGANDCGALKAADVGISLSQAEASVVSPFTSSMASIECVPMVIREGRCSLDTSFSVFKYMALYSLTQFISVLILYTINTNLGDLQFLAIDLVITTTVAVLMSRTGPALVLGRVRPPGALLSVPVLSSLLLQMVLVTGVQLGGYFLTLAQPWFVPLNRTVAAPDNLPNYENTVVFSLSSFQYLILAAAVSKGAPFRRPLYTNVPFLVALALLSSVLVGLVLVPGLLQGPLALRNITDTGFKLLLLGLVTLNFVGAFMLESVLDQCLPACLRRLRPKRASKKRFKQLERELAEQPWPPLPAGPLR
Sequence of UniProt O94973 (O94973 whole entry, looked up): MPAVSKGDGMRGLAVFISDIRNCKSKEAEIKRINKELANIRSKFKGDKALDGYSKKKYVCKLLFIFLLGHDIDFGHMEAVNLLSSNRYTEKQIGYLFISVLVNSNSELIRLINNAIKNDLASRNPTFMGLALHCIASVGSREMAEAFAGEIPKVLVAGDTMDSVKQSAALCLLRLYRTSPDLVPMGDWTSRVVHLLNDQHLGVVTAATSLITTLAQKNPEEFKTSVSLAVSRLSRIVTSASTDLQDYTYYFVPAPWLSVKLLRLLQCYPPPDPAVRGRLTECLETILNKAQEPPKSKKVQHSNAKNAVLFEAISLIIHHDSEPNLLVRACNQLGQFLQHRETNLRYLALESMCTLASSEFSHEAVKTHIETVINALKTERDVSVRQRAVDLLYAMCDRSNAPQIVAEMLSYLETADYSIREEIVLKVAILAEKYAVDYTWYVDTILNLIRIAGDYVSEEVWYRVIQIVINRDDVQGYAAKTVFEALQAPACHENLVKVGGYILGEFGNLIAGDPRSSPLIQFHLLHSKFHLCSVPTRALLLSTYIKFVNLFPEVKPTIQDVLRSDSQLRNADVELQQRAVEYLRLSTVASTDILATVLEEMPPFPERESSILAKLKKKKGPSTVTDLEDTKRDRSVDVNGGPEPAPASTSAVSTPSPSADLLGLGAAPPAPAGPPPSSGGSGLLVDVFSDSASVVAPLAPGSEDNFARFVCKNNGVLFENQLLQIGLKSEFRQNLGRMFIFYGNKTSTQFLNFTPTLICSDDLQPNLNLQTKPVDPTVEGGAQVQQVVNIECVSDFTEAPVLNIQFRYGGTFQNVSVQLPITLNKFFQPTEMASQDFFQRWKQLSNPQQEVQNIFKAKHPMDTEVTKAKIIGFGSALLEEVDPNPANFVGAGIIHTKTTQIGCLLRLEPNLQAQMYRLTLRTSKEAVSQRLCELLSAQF
Sequence of UniProt Q8N5I2 (Q8N5I2 whole entry, looked up): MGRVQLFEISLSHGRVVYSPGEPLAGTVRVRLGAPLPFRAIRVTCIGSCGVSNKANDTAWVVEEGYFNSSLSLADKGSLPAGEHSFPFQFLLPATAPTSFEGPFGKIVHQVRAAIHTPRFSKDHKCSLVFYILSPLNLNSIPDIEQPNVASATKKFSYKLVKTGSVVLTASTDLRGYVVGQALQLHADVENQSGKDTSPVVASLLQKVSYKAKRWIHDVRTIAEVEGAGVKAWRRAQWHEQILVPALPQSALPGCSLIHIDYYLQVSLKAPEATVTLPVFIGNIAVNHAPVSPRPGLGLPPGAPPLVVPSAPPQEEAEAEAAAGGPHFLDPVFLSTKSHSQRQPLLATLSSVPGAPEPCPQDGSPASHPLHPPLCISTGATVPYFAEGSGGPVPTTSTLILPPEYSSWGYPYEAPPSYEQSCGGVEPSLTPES
Sequence of UniProt Q8N2F6 (Q8N2F6 whole entry, looked up): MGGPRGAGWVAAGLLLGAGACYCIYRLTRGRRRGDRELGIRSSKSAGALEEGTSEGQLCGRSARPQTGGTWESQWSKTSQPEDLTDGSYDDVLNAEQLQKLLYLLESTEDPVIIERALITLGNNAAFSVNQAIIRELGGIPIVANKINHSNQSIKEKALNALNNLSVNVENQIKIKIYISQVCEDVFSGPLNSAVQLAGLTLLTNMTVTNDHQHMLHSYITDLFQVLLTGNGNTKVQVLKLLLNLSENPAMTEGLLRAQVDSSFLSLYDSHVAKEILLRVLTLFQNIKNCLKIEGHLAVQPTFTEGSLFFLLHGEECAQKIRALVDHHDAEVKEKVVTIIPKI
Sequence of UniProt Q9NX38 (Q9NX38 whole entry, looked up): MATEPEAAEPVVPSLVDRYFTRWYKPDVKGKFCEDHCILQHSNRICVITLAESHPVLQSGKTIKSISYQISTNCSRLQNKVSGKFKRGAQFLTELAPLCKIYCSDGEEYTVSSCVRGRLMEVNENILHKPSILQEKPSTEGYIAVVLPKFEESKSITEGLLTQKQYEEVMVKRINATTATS

| Target | log2 fold change [1] | log2 fold change [2] | log2 fold change [3] | log2 fold change [4] | log2 fold change [5] | log2 fold change [6] | log2 fold change [7] | log2 fold change [8] | log2 fold change [9] | log2 fold change [10] | log2 fold change [11] | log2 fold change [12] | log2 fold change [13] | log2 fold change [14] | log2 fold change [15] | log2 fold change [16] | log2 fold change [17] | log2 fold change [18] | log2 fold change [19] | log2 fold change [20] |
| --- | --- | --- | --- | --- | --- | --- | --- | --- | --- | --- | --- | --- | --- | --- | --- | --- | --- | --- | --- | --- |
| ARMC10 (UniProt Q8N2F6) | 0.012 | -0.123 | 0.002 | 0.109 | 0.079 | -0.03 | 0.157 | 0.006 | 0.142 | -0.049 | 0.011 | 0.046 | 0.107 | -0.092 | -0.039 | 0.117 | 0.004 | -0.133 | -0.01 | 0.07 |
| ATP13A2 (UniProt Q9NQ11) | 0.061 | 0.036 | 0.023 | 0.026 | 0.015 | -0.116 | 0 | 0.039 | -0.027 | 0.026 | 0.053 | -0.134 | 0.023 | 0.027 | -0.143 | 0.019 | -0.005 | 0.053 | -0.005 | 0.066 |
| BRD3 (UniProt Q15059) | 0.093 | -0.116 | -0.076 | -0.571 (active) | 0.011 | -0.319 | -0.083 | 0.325 | 0.086 | -0.128 | 0.027 | 0.297 | -0.077 | -0.012 | -0.035 | 0.086 | 0.227 | -0.002 | -0.057 | 0.081 |
| BRD8 isoform 2 (UniProt Q9H0E9) | -0.06 | 0.058 | 0.012 | -0.296 | 0 | -0.064 | -0.015 | -0.021 | 0.028 | 0.145 | -0.201 | 0.042 | 0.027 | -0.027 | – | -0.113 | – | – | 0.019 | 0.06 |
| AP2M1 (UniProt C9JTK4) | -0.109 | 0.055 | 0.203 | -0.045 | – | -0.053 | 0.07 | -0.019 | -0.048 | 0.193 | 0.016 | 0.132 | -0.203 | 0.224 | -0.177 | – | 0.005 | 0.123 | – | – |
| ABITRAM (UniProt Q9NX38) | 0.035 | -0.188 | -0.107 | -0.007 | – | -0.164 | -0.041 | -0.243 | 0.025 | -0.049 | 0.06 | 0.036 | 0.041 | 0.022 | 0.101 | 0.006 | 0.111 | 0.139 | 0.021 | 0.053 |
| ARRDC1 (UniProt Q8N5I2) | 0.17 | -0.026 | -0.275 | 0.004 | -0.06 | -0.046 | 0.075 | -0.02 | -0.01 | -0.006 | – | 0.013 | 0.182 | – | 0.152 | -0.098 | -0.009 | 0 | 0.01 | -0.092 |
| ASH2L (UniProt Q9UBL3) | 0.023 | -0.025 | -0.035 | 0.052 | 0.023 | -0.12 | 0.012 | -0.036 | 0.037 | -0.009 | 0.019 | 0.044 | 0.096 | 0.021 | -0.034 | 0.035 | 0.004 | -0.014 | -0.011 | 0.039 |
| AP2A2 isoform 2 (UniProt O94973) | 0.006 | -0.028 | 0.052 | 0.022 | 0.022 | -0.006 | 0.077 | -0.053 | -0.002 | -0.008 | 0.009 | 0.064 | 0.003 | 0.022 | -0.095 | 0.083 | 0.027 | 0 | 0.01 | -0.002 |
